MCF10A rerep = A quantitative high throughput screen for small molecules that induce DNA re-replication in MCF 10a normal breast cells; Potency, µM (highest dose often 46.1 µM), inactives show at the highest dose activity, positive = re-replication, actives largely listed as activators; hit rate 2.9% among 350,000; MCF 10A DNA re-replication, Hoechst nuclear intensity, 48 h; also: % of control where 0% means no effect; nearly all actives have a fitted effect of over 50% in size
PINK1 modulator = A Quantitative High throughput Screen to Identify Chemical Modulators of PINK1 Expression; PINK1 immunofluorescence, high-content cytometry, 24 h; hit rate 0.2% among 410,000; Potency, µM (highest dose often 76.6 µM), inactives show top-dose activation (PINK1 increase), actives largely listed as activators; active = well fitted activation curve with a large enough effect; inconclusive = small, poorly fitted or top-dose-only effect; cell line not stated here; also: % of control where 0% means no effect; nearly all actives have a fitted effect of over 65% in size
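Compound titrations (5 concentrations, 24 h) on a stable cell line; DMSO and CCCP controls. Endpoint: fixed-cell PINK1 immunofluorescence with mitochondrial, cell and nuclear markers, scanned by microplate cytometer.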
KB-3-1 tox = qHTS assay for MDR1-selective chemotherapeutics: Primary screen using the parental adenocarcinoma cell KB-3-1. Potency, µM (titrated, usually from 46.1 µM), hits mostly cytotoxic. hit rate 1.4% among 400,000. KB-3-1 viability, CellTiter-Glo ATP luminescence, 72 h. AID 1347075, 2019; also: % is scaled to controls: 0 for no effect and ±100 for the full control effect; nearly all actives have a fitted effect of over 60% in size
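KB-3-1 cells, DMEM (no phenol red) + 10% FBS; compound by pin transfer, 72 h, 37 °C. Readout: CellTiter-Glo luminescence after 10 min. Data normalized, curve-fitted.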
KB-V1 cytotox = qHTS assay for MDR1-selective chemotherapeutics: Primary screen using the drug-selected MDR subline cells KB-V1 | hit rate 3.4% among 400,000 | KB-V1 MDR cells viability, CellTiter-Glo, 72 h | AID 1347076, 2019 | Potency, µM (series often up to 46.1 µM), most hits filed as cytotoxic; also: % is scaled to controls: 0 for no effect and ±100 for the full control effect; nearly all actives have a fitted effect of over 60% in size
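Cytotoxicity via CellTiter-Glo luminescence after 72 h compound exposure at 37 degrees C. Cells: drug-selected KB-V1 line, DMEM phenol-red free plus 10% FBS. Compounds tested at multiple concentrations; normalized data fitted to concentration-effect curves.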
TSG101-PTAP inh = qHTS Assay for Iinhibitors of HIV-1 Budding by Blocking the Interaction of PTAP/TSG101. Tumor susceptibility gene 101 protein (Homo sapiens), Q99816. Fluorescence polarization, FITC-PTAP peptide / Tsg101 binding. Potency, µM (doses to about 115 µM), for the others: at the highest dose activity change, negative = inhibition, hits mostly inhibitors. 340,000 tested, under 10 active. AID 493005, 2010; active = well fitted inhibition curve with a large enough effect in the main read-out, with a control signal flat, not every such curve was filed as active; inconclusive = small, poorly fitted or top-dose-only effect, or effect the other way, or a change in a side signal; inactive = no such curve, though single readings can be large or run the other way; also: % of control where 0% means no effect
Target sequence (Q99816 whole entry, looked up): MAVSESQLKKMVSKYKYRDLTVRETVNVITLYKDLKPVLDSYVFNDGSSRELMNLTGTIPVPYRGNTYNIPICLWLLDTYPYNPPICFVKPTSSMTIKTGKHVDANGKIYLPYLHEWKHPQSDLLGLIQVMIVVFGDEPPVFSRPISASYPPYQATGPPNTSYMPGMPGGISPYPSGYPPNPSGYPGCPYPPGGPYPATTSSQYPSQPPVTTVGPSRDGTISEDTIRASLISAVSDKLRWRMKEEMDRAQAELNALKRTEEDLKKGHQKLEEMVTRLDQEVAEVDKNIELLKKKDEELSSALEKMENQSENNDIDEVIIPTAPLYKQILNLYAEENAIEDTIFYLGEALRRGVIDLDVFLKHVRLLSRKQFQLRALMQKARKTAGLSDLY
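Fluorescence polarization binding of Tsg101 binding domain (10 uM final) to FITC-labeled PTAP peptide (50 nM final) in HEPES pH 7.5 buffer with NaCl, Tween 20, EDTA, TCEP. Compounds added before peptide; binding 20 min at RT.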
SW480 rereplic = A quantitative high throughput screen for small molecules that induce DNA re-replication in SW480 colon adenocarcinoma cells; SW480 DNA re-replication, Hoechst DNA content imaging, 48 h; hit rate 1.8% among 340,000; Potency, µM (highest dose often 46.1 µM), inactives show at the highest dose re-replication activation, most hits filed as activators; also: % of control where 0% means no effect; nearly all actives have a fitted effect of over 55% in size
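Image-based DNA-content assay: after two days of treatment, nuclei were labelled with the DNA dye Hoechst and imaged, and hits were compounds raising the count of nuclei showing high fluorescence intensity.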
Numbers without * were called inactive; i = inactive; ? = inconclusive; . = no result given; ! = not confirmed by another sample; [ ] = another dose, or the depositor's remark. Sampled rows, rich in hits. Any-hit rate of the full collection: about 6.8%. Unless noted, calls follow the shape of the dose curve; as a rule, active = well fitted curve in the direction sought with a large enough effect; inconclusive = small, poorly fitted or top-dose-only effect, or another doubt; inactive = no such curve, though single readings can be large; an effect the other way counts as inactive or inconclusive. Potency is read from the fitted curve at half-maximal effect.

SMILES	MCF10A rerep	PINK1 modulator	KB-3-1 tox	KB-V1 cytotox	TSG101-PTAP inh	SW480 rereplic
Cc1ccccc1COC(=O)c1cc([N+](=O)[O-])ccc1N1CCOCC1	?	0%	?	i	1%	?
CCOc1ccc2c(c1)-c1c(ssc1=S)C(C)(C)N2C(=O)CSC1=NCCS1	6%	0%	i	8.2µM*	-2%	?
Cc1cc(C)cc(Nc2nc(-c3ccc(S(=O)(=O)N4CCCC4)cc3)cs2)c1	1%	9%	4.6µM*	?	-10%	29%
O=C(Nc1ccnn1C1CCN(Cc2ccc(Cl)cc2)CC1)C1CCCC1	0%	2%	.	.	-1%	0%
CC1(C)SC(=S)N(/N=C/c2cccnc2)C1N(O)C(=O)NC1CCCCC1 (centres undefined)	-2%	-3%	i	i	0%	-10%
Cc1cc(C)c2nc(N(CCCN(C)C)C(=O)c3ccc4c(c3)OCCO4)sc2c1	18µM*	-3%	?	26µM*	-8%	?
O=C(Nc1ccccc1)c1cccnc1N1CCOCC1	4%	-2%	?	i	-4%	0%
O=C(N/N=C/c1cccc([N+](=O)[O-])c1)c1ccc(COc2ccccc2-c2ccccc2)cc1	-5%	0%	?	16µM*	1%	1%
O=C1N=C(N2CCOCC2)S/C1=C\c1ccc(-c2ccccc2Cl)o1	2.9µM*	2%	i	i	-10%	13µM*
COc1ccc(O)c(C(=O)N2CCC3(CC2)c2ccccc2[C@@H](NC(=O)c2ccccn2)[C@@H]3OC)c1	.	0%	.	.	.	.
COc1ccc(C2NC(=O)NC3=C2CCc2ccccc23)cc1 (centres undefined)	?	9%	18µM*	13µM*	-11%	?
CSc1nc(SCC(=O)NCc2ccco2)c2c3c(sc2n1)COC(C)(C)C3	?	13µM*	i	3.7µM*	-1%	?
CCOC(=O)C1=C(CN2CCCCCC2)NC(=O)NC1c1ccc2c(c1)OCO2 (centres undefined)	-7%	-1%	i	?	0%	?
CCCCNC(=O)c1ccc(/C=C2\Oc3ccccc3N(C)C2=O)cc1	?	6%	i	i	-1%	?
CCN(CC)c1ccc(NC(=O)CN2C(=O)c3cccnc3Oc3ccccc32)c(C)c1	.	0%	i	i	.	.
CC(C)c1nn2c(=O)cc(COC(=O)c3ccccc3NC(=O)COc3ccccc3)nc2s1	.	0%	.	.	.	.
O=C(c1ccc(OC2CCN(Cc3ccc(C(F)(F)F)cc3)CC2)cc1)N1CCCCC1	?	-1%	i	i	-7%	-2%
NC(=O)CCCn1c(C(=O)c2cc(Cl)c(N)c(Cl)c2)c2ccc([N+](=O)[O-])cc2[n+]1[O-]	16µM*	0%	?	i	-8%	21µM*
CCOC(=O)C1CCN(CCC(=O)Nc2ccccc2OC)CC1	.	1%	i	i	.	.
COc1ccc(NC(=O)C2Cc3c(-c4ccncc4)ccnc3O2)cc1OC (centres undefined)	.	1%	i	i	.	.
O=C(CC1(O)C(=O)Nc2ccccc21)c1cccc(-n2cccc2)c1 (centres undefined)	1.5µM*	-1%	i	i	-1%	?
CSC(=NC(C)c1ccccc1)NS(=O)(=O)c1cccs1 (centres undefined)	5%	-1%	?	23µM*	-2%	-45%
CC(C)(C)NC(=O)Nc1nnc(-c2ccncc2)s1	.	.	?	i	.	.
COc1cc(-c2noc(-c3ccc(NCc4cccnc4)c([N+](=O)[O-])c3)n2)cc(OC)c1OC	.	10%	i	26µM*	.	.
CCOc1ccc(NC(=O)CN(C)C(=O)c2cccnc2SC)cc1OCC	2%	5%	i	i	2%	1%
SMILES	MCF10A rerep	PINK1 modulator	KB-3-1 tox	KB-V1 cytotox	TSG101-PTAP inh	SW480 rereplic
Cc1cnc(C)c(-c2cc(F)cc3c2OC(CNC(=O)CN2CCCC2)C3)n1 (centres undefined)	.	-1%	.	.	.	.
CC(=O)Nc1cc(C(=O)OC(C(=O)c2ccccc2)c2ccccc2)ccc1C (centres undefined)	32%	4%	i	16µM*	-5%	-12%
CCN(Cc1ccccc1)C(=O)C1CCN(Cc2sccc2C)CC1	-2%	-2%	i	?	-2%	29µM*
CC(=O)c1ccc(NC(=O)COC(=O)c2c3c(nc4ccccc24)/C(=C\c2cccs2)CCC3)cc1	5.8µM*	6%	i	16µM*	3%	21µM*
CCOC(=O)N1CCC(=NNc2nc3ccccc3s2)CC1	?	1%	i	i	1%	?
CN(C)c1ccc(CN(C(=O)COc2ccc(Br)cc2)C2CCS(=O)(=O)C2)cc1 (centres undefined)	8%	32%[38.3 µM]	i	8.2µM*	0%	-1%
CCCCSc1nc(SCC(=O)NCc2ccco2)c2c3c(sc2n1)COC(C)(CC)C3 (centres undefined)	4%	.	i	i	0%	-10%
COc1ccc(OC)c2[nH]c(=O)c(CCNC(=O)c3ccc(S(=O)(=O)N(C)C)cc3)cc12	0%	-1%	i	i	-6%	-3%
O=C(Nc1ccccc1)OCc1cc(-c2ccccc2Cl)on1	26µM*	-2%	i	i	0%	-5%
O=c1oc2ccc(Cl)cc2cc1-c1nc(-c2cccs2)no1	.	0%	.	.	.	.
N#C/C(=C(/O)CCl)c1nc2ccccc2[nH]1	?	7%	?	23µM*	-4%	?
Cc1c(Cl)cccc1N1C(N)=C(C#N)C(c2cc(CN3CCOCC3)cs2)C2=C1CCCC2=O (centres undefined)	.	2%	i	i	.	.
Cc1cccc(C)c1Nc1c(-c2ccsc2)nc2ncccn12	5%	0%	i	12µM*	0%	12%
CCOc1ccc(NS(=O)(=O)c2cnc(Cl)c(Cl)c2)cc1	4.1µM*	1%	?	?	0%	?
N=c1c(C(=O)NCCN2CCOCC2)cc2c(=O)n3ccccc3nc2n1Cc1ccc(F)cc1	1.3µM*	0%	i	i	-3%	2.1µM*
Cc1c(OCC(=O)N(C)c2ccccc2)ccc2c3c(c(=O)oc12)CCC3	11%	1%	i	9.2µM*	-7%	0%

From PubChem
